Sa ugtP lethal – growth inhibition of ugtP-null S. aureus, primary screen, RN4220 ugtP deletion, OD600; 16 h; growth inhibition, % (concentration not given with the values); hit rate 0.54% among 330,000; in the data active = growth inhibition above about 68%
VHR inh abs – VHR1 phosphatase inhibitors, primary screen, biochemical, absorbance, uHTS; Dual specificity protein phosphatase 3 (Homo sapiens), P51452; recombinant VHR phosphatase, pNPP absorbance; inhibition, % at 13.3 µM; hit rate 0.52% among 290,000; in the data active = inhibition above about 50%
Target sequence (P51452 whole entry, looked up): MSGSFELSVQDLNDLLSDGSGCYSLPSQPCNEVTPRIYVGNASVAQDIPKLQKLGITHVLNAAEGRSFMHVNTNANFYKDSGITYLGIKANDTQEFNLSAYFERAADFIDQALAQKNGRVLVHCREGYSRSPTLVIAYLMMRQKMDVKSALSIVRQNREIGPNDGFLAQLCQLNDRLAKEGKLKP
PfHsp40 yeast – rescue of yeast from PfHsp40 toxicity, primary screen, S. cerevisiae, ATP luminescence | hit rate 0.68% among 340,000 | AID 504582, 2011 | growth rescue, % at 12.5 µM | S. cerevisiae expressing PfHsp40, growth rescue; in the data active = growth rescue above about 28%, passing the limit was not always enough;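 also: yeast W303a lacking pdr1 and pdr3 grown in galactose medium; growth measured after three days at 30 °C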
SSB-PriA inh – inhibitors of Klebsiella pneumoniae PriA binding to SSB C-terminal tail, primary screen, biochemical, AlphaScreen. hit rate 0.6% among 430,000. inhibition, % at 33 µM. AlphaScreen SSBct-PriA binding, biotinylated peptide. PriA–SSB C-terminal tail interaction (Klebsiella pneumoniae); in the data active = inhibition mostly above about 37%, no sharp cut-off; inactive = mostly below about 20%
Sa RN4220 lethal – growth inhibition of S. aureus RN4220, primary screen, OD600; 16 h; inhibition, % (no concentration beside the values); hit rate 0.33% among 330,000; AID 1259311, 2017; in the data active = inhibition above about 85%
Mtb hypoxia rep – PubChem AID 1159583. fluorescence inhibition, % (concentration not given with the values). hit rate 0.1% among 300,000. M. tuberculosis hypoxia-regulated fluorescent reporter, fluorescence; in the data active = fluorescence inhibition mostly above about 23%, no sharp cut-off; inactive = mostly below about 17%
A number is an active result; n = inactive; x = no result shown; ! = not confirmed by another sample. Most compounds without a hit are left out; they make up all but 1.8% or so of the library.

SMILES | Sa ugtP lethal | VHR inh abs | PfHsp40 yeast | SSB-PriA inh | Sa RN4220 lethal | Mtb hypoxia rep
CN(C)CCCN(C(=O)c1ccc(C(=O)c2ccccc2)cc1)c1nc2cc3c(cc2s1)OCO3 | n | n | n | 44 | n | n
CCOc1ccc(NC(=S)Nc2ccc(F)cc2)cc1 | n | n | n | n | n | x
CCCCCCCCCCCC(=O)c1c(O)cccc1O | 100 | n | 165 | n | 100 | x
COc1ccc(/C=C/C(=O)c2ccc(O)cc2)cc1COc1ccc(F)cc1 | 87 | n | n | n | n | n
Cc1ccc(/C=N/n2c(C)cc(C)c(C#N)c2=O)cc1 | x | n | n | x | x | x
COc1ccc(N(C(=O)c2ccncc2)S(=O)(=O)c2ccc(Cl)cc2)cc1 | n | n | 140.9 | n | n | x
Clc1ccc2c(NN=Cc3ccccc3Br)ccnc2c1 | 99 | x | x | n | 98 | n
Clc1ccc2c(NN=Cc3cccc(Br)c3)ccnc2c1 | 101 | x | x | n | 101 | n
CCCCNc1c(-c2cccc(-c3ccc(OC)cc3)c2)nc2ccc(C)cn12 | n | x | 232 | n | n | n
CCNC(=O)c1c(O)c2ccccc2[nH]c1=O | n | n | n | n | n | n
CCNc1nn(CC(=O)Nc2ccc(C)c(F)c2)c(N)c1-c1nc(-c2ccccc2C)no1 | x | x | x | n | x | x
CN(C)c1ccc(NC(=O)Nc2csc3ccccc23)cc1 | x | n | n | 40 | x | x
O=C(CCCSc1ccc(F)cc1)Nc1nc(-c2ccccn2)cs1 | x | x | x | n | x | x
CCCCNc1c(-c2cccc(-c3ccc(OC)cc3)c2)nc2cc(C)ccn12 | n | x | n | 53 | n | n
Cc1cc(Cl)ccc1Nc1nc(N2CCN(Cc3ccccc3)CC2)nc2c1cnn2C | x | x | x | n | x | x
COc1ccc(NC(=O)c2oc3ccccc3c2NC(=O)c2ccc(S(=O)(=O)N3CCOCC3)cc2)cc1 | x | x | x | n | x | x
Cc1cc(C)cc(-n2ccnc2SCC(=O)Nc2cccc(Cl)c2)c1 | x | x | x | 47 | x | x
O=C(Nc1nc(-c2ccccn2)cs1)c1ccc(F)cc1 | x | x | x | 107 | x | x
Cc1cc(C(=O)N2CC(n3cc(-c4ccccc4)nn3)C2)no1 | x | x | x | n | x | x
Cc1nc2ccccc2n1CC(=O)NN=Cc1cccnc1 | n | x | x | n | n | n
CN1C(=O)C(C)(C)COc2cc(NC(=O)NCc3cccs3)ccc21 | x | x | x | n | x | x
CCC(C)(C)c1ccc(OCCCC(=O)Nc2ccc(Cl)c(NC(=O)CC(=O)C(C)(C)C)c2)c(C(C)(C)CC)c1 | x | x | x | n | x | x
Cc1cc(C)cc(-n2ccnc2SCC(=O)Nc2ccc3c(c2)OCCO3)c1 | n | n | n | 45! | n | x
CCCOc1ccc(-c2c(C(=O)NN=Cc3ccc(C)o3)nnn2-c2nonc2N)cc1 | n | x | x | n | n | n
O=C(O)c1ccc(Nc2ccc([N+](=O)[O-])c3nonc23)cc1 | n | n | n | n | n | n
SMILES | Sa ugtP lethal | VHR inh abs | PfHsp40 yeast | SSB-PriA inh | Sa RN4220 lethal | Mtb hypoxia rep
COc1cc(NC(=O)CCN2CCN(CCO)CC2)cc(OC)c1 | n | n | n | n | n | n
O=C(Cn1nc(-c2ccc(F)cc2)c2sc(N3CCOCC3)nc2c1=O)NCc1ccccc1 | x | x | x | n | x | x
COc1ccc(Cn2ccc(=O)c(Cc3c(Cl)cccc3Cl)c2C)cc1 | 98 | n | n | n | 98 | n
CCOc1cc2[nH]c(=O)n(Cc3ccc(C(=O)NCCOC)cc3)c(=O)c2cc1OCC | n | n | n | 104 | n | n
CCc1ccccc1NC(=O)Nc1cnc(OC)nc1N(C)C | x | x | x | n | x | x
CC1CC(C)CN(CCC(=O)Nc2ccc3c(c2)OCO3)C1 (stereo unspecified) | x | x | x | n | x | x
CN(C)c1ccc(C=c2c3ccccc3n3c2c2c([n+]3C)CCCC2)cc1 | x | x | 300 | n | x | x
Cc1cccc(NC(=O)N2CCC(c3nnc(C4CC4)s3)CC2)c1 | x | x | x | n | x | x
O=[N+]([O-])c1cc(C=NNc2nc(N3CCOCC3)nc(N3CCOCC3)n2)ccc1Cl | n | x | x | n | n | n
CC(=O)c1c[nH]c(C(=O)NCc2cccc(C(F)(F)F)c2)c1 | n | 53 | n | n | n | n
Cc1cc(=O)n2nc(N3CCC(C(=O)NCc4ccccc4)CC3)sc2n1 | n | 52 | n | n | n | n
O=[N+]([O-])c1ccccc1S(=O)(=O)N1CCc2ccccc21 | x | x | x | 39 | x | x
Cc1onc(-c2ccccc2Cl)c1C(=O)NC1C(=O)N2C1SC(C)(C)C2C(=O)O (stereo unspecified) | 100.0 | x | x | x | 98.6 | n
C[C@@]12C(=O)Nc3ccc(F)cc3C(=O)N1[C@H]1c3ccccc3OC[C@@H]1[C@@H]2c1ccccc1 | x | x | 138 | n | x | x
CNC(=S)N1CCC(Cc2ccccc2)CC1 | n | n | n | n | n | n
NC(=O)C1Cc2ccccc2N1C(=O)c1cc(=O)c2ccccc2o1 (stereo unspecified) | x | x | x | n | x | x
Cc1ccc(C)c2sc(N(C)CC(=O)N3CCc4ccccc4C3)nc12 | x | x | x | n | x | x
CC(C)S(=O)(=O)c1ccc(CC(=O)N2CCC(Oc3cnccn3)C2)cc1 (stereo unspecified) | x | x | x | n | x | x
COc1cccc2cc(C(=O)Nc3cc(-n4cccn4)ncn3)oc12 | x | x | x | n | x | x
Cc1onc(-c2ccccc2)c1C(=O)NC(=N)c1ccc(C(F)(F)F)cc1 | x | x | x | n | x | x
N#CC(C#N)=C1C=CC=CN1/C(=C\c1ccco1)C(=O)c1ccc(Cl)cc1 | 89 | n | n | n | n | n
CC[n+]1c(C)sc2c3ccsc3ccc21 | n | 51 | n | n | n | n
Nc1nc(N2CCCCC2)nc(N2CCCCC2)n1 | n | 52 | n | n | n | n
CCCCCC(=O)c1ccc(O)c2ncccc12 | x | x | x | 130 | x | x
O=c1c2ccccc2sn1-c1ccccc1 | 94 | n | n | n | n | n
SMILES | Sa ugtP lethal | VHR inh abs | PfHsp40 yeast | SSB-PriA inh | Sa RN4220 lethal | Mtb hypoxia rep
COc1ccc(C)cc1NC(=O)c1coc(NC(=O)Cc2c(C)noc2C)n1 | x | x | x | n | x | x
O=C(NCc1ccc(F)cc1)N1C2CCC1COC2 | x | x | x | n | x | x
O=C(Oc1ccc(N(C(=O)c2ccncc2)S(=O)(=O)c2ccc(Cl)cc2)cc1)c1ccncc1 | n | n | 421.9 | n | n | n
Cc1cccc(Cc2cnc(N3C(=N)SC(C)C3=O)s2)c1 (stereo unspecified) | n | n | n | n | 89.9 | n
CSc1ncccc1C(=O)N(CCc1cccs1)Cc1ccoc1 | x | x | x | n | x | x
COc1ccc(-n2nc(C(=O)NCC(=O)N3CCC4(CC3)OCCO4)c3ccccc3c2=O)c(OC)c1 | n | 56 | n | n | n | n
C/C=C/c1ccc(OCCn2cnc3ccccc32)c(OC)c1 | x | x | x | n | x | x
O=C(Nc1ccccc1OC(F)(F)F)c1cccc(Oc2ccccn2)c1 | x | x | x | n | x | x
O=c1c2ccccc2nc(N2CCN(c3ccccc3)CC2)n1Cc1ccccc1 | n | n | n | n | n | n
CC12CCC(O)CC1=CCC1C2CCC2(C)C(c3ccn[nH]3)CCC12 (stereo unspecified) | 97.6 | x | n | n | n | n
CCOC(=O)NC[C@H](O)c1ccc2c(c1)CCO2 | x | x | x | n | x | x
CCCn1c(=O)c(C(=O)NNS(=O)(=O)c2ccc(NC(=O)OC)cc2)c(O)c2ccccc21 | 97 | n | n | n | 97 | n

Source: PubChem
